The results in this text go back to PubChem BioAssay (Tox21).

A number with no mark means an inactive call. Activity calls are given as the source filed them. Calls follow the shape of the dose curve; as a rule, active = well fitted curve in the direction sought with a large enough effect in the repeat runs; inconclusive = weak or mixed curves; inactive = flat fitted curve, though single readings scatter.
% is scaled to controls: 0 for no effect and ±100 for the full control effect.

This assay is described as follows: qHTS assay to test for compound auto fluorescence at 590 nm (red) in HEK293 cell free culture (AID 720683). The following applies: cell-free medium autofluorescence, Ex540/Em590 red; series mostly up to 91.3 µM; fluorescence, % of fluorescent control: at the top concentration. The source says: U.S. Tox21 Program National Center for Advancing Translational Sciences [NCATS] NIH Chemical Genomics Center [NCGC] U.S. Environmental Protection Agency [EPA] National Institutes of Environmental Health Sciences [NIEHS] National Toxicology Program [NTP] U.S. Food and Drug Administration [FDA] Tox21 Assay Overview: Compound auto fluorescence often interferes with screening of the compound library against various biological targets and signaling pathways. Some of these compounds may have fluorophoric properties. Such properties may interfere with the assay outputs resulting in false positives and/or negatives. To decrease such complications and ensure the compound activities are relevant in terms of biological response, the Tox21 10K compound library was screened for auto fluorescence. From the fluorophores used as reporter signals in our screening assays, the auto fluorescence equivalencies of compounds against three fluorophores have been evaluated: Triamterene, Fluorescein and Rose Bengal sodium for blue, green and red fluorescence, respectively. The fluorescence intensities were measured using Excitation/Emission wavelengths at 405/460nm, 485/535nm and 540/590nm for blue, green and red labels, respectively. This assay includes the red fluorescence data.
Tox21 Assay Protocol Summary: 5 uL of culture medium (DMEM containing 10% FBS) per well was dispensed into black wall/clear bottom 1536-well plates using a Multidrop Combi Dispenser (ThermoFisher Scientific, Waltham, MA). After 23 nL compound or DMSO vehicle was transferred into assay plate by a pintool work station (Kalypsys, San Diego, CA), fluorescence intensities in the assay plates were measured by an Envision (PerkinElmer, Shelton, CT) plate reader using three labels for measuring blue, green and red fluorescence at […] 460, 535 and 590nm respectively.
For orientation: Quantitative high-throughput screening tests each substance at several concentrations.
With `O=C(N[C@@H](c1ccccc1)[C@@H]1CCCCN1)c1cccc(C(F)(F)F)c1Cl`, the “fluorescence, % of fluorescent control” value was -0.135%.

As to `Nc1nccs1`, the molecule was called inactive.

Take `C=CC(C)(C)CC(=O)OC`: the “fluorescence, % of fluorescent control” value was -0.0164%.

On to `O=C(Nc1ccccc1)Nc1ccccc1`, for which the “fluorescence, % of fluorescent control” value is 0%.

In the case of `CSc1ccc(Oc2ccc(S(N)(=O)=O)cc2CN(C)C)cc1C`, the “fluorescence, % of fluorescent control” value was 0.195%.

Regarding `CC(Cl)C(Cl)Cl` (stereo not given), the “fluorescence, % of fluorescent control” value is 0.0017%.

As for `CO/N=C1\CN(c2nc3c(cc2F)c(=O)c(C(=O)O)cn3C2CC2)CC1CN` (stereo not given), the “fluorescence, % of fluorescent control” value is -0.0203% [at 46 µM].

For the molecule `CC(=O)Nc1ccccc1C`, the “fluorescence, % of fluorescent control” value was 0.132% [at 95.7 µM].

As to `CC(C)(C)CC(C)(C)c1ccc(OCCO)cc1`, the molecule was classed as inactive.

With `CCCC(=O)O[C@]1(C(=O)COC(=O)CC)CC[C@H]2[C@@H]3CCC4=CC(=O)CC[C@]4(C)[C@H]3[C@@H](O)C[C@@]21C`, the “fluorescence, % of fluorescent control” value is -0.442% [at 46 µM].

On to `Cc1ccnc2ccccc12`, for which the “fluorescence, % of fluorescent control” value is -0.193%.

On to `CCCCCCOC(=O)C(C)C`, for which the “fluorescence, % of fluorescent control” value was -0.631%.

For the molecule `COc1cc2c(cc1OC)-c1cc(=Nc3c(C)cc(C)cc3C)n(C)c(=O)n1CC2`, the “fluorescence, % of fluorescent control” value is -0.198% [at 46 µM].

Turning to `C=CC(C)=CCC=C(C)C`, the “fluorescence, % of fluorescent control” value is 0.0588%.

For the molecule `Cc1ccc(Nc2nccc(N(C)c3ccc4c(C)n(C)nc4c3)n2)cc1S(N)(=O)=O`, the “fluorescence, % of fluorescent control” value is 0.345% [at 46 µM].

On to `CCCc1c(OCCCOc2ccc(OCC(=O)O)cc2)ccc(C(C)=O)c1O`, for which the “fluorescence, % of fluorescent control” value is 0.0196%.

Consider `Nc1ccc(Cl)cc1[N+](=O)[O-]`, for which the “fluorescence, % of fluorescent control” value is 0.0756%.

As to `ON(Cc1ccccc1)Cc1ccccc1`, the “fluorescence, % of fluorescent control” value was 0.052%.

`CCC(C)=O`: the “fluorescence, % of fluorescent control” value is -0.358%.

Regarding `CCCCCCCCCCOS(=O)(=O)O`, the “fluorescence, % of fluorescent control” value is -0.173%.

As to `O=C(/C=C/c1ccccc1)OCCCc1ccccc1`, the “fluorescence, % of fluorescent control” value is -0.0441%.

`CCOC(=O)OCC`: the “fluorescence, % of fluorescent control” value was -0.236% [at 95.7 µM].

As to `Cc1nc2ccccc2s1`, the “fluorescence, % of fluorescent control” value was -0.172%.

As to `C[Si](NC1CCCCC1)(NC1CCCCC1)NC1CCCCC1`, the “fluorescence, % of fluorescent control” value is 0.0288%.

Take `C[C@@H]1C[C@H]2[C@@H]3CCC4=CC(=O)C=C[C@]4(C)[C@@]3(F)[C@@H](O)C[C@]2(C)[C@@]1(O)C(=O)CO`: the “fluorescence, % of fluorescent control” value is -0.318% [at 95.7 µM].

Turning to `CC(=O)OCC(=O)[C@@]12OC(C)(C)O[C@@H]1C[C@H]1[C@@H]3C[C@H](F)C4=CC(=O)C=C[C@]4(C)[C@@]3(F)[C@@H](O)C[C@@]12C`, the fluorescence, % of fluorescent control was 0.389% [at 18.6 µM].

For `O=C(c1ccc(O)cc1)c1ccc(Cl)cc1`, the “fluorescence, % of fluorescent control” value is -0.15% [at 95.7 µM].

Turning to `CCOC(=O)[C@@H](C)Oc1ccc(Oc2nc3ccc(Cl)cc3o2)cc1`, the “fluorescence, % of fluorescent control” value is 0.0051%.

For the molecule `CC(C)CCCCCCOC(=O)CCCCC(=O)OCCCCCCC(C)C`, the “fluorescence, % of fluorescent control” value was -0.0777%.

Take `CC1=C(/C=C/C(C)=C\C=C\C(C)=C\C(=O)O)C(C)(C)CCC1`: the “fluorescence, % of fluorescent control” value was 0.305%.

As for `CC(C)CCCC(=O)O`, the “fluorescence, % of fluorescent control” value was -0.253%.

As for `Cc1ccc(/C=N/n2c(-c3ccccc3)csc2=S)cc1`, the “fluorescence, % of fluorescent control” value was 0.122% [at 46 µM].

`CO[C@H]1O[C@H](CO)[C@@H](O)[C@H](O)[C@H]1O`: the “fluorescence, % of fluorescent control” value was 0.0073%.

For the molecule `C=CCOC(=O)/C=C\C(=O)OCC=C`, the “fluorescence, % of fluorescent control” value is -0.0674% [at 95.7 µM].

With `OC(CCCN1CCCCC1)(c1ccccc1)c1ccccc1`, the “fluorescence, % of fluorescent control” value is 0.0459% [at 46 µM].

For `CCCCC(CC)C(=O)OCCOCCOCCOCCOC(=O)C(CC)CCCC` (stereo not given), the “fluorescence, % of fluorescent control” value was -0.0167%.

For `O=C1OCCN1/N=C/c1ccc([N+](=O)[O-])o1`, the “fluorescence, % of fluorescent control” value was 0.127% [at 46 µM].

Consider `NC(=O)Nc1ccc(Cl)c(Cl)c1`, for which the “fluorescence, % of fluorescent control” value was -0.319%.

In the case of `C/C=C(\C)C(=O)OCCC(C)CCC=C(C)C` (stereo not given), the “fluorescence, % of fluorescent control” value was -0.0512%.

On to `CCCCCCCC/C=C\CCCCCCCC(=O)OC(CO)CO`, for which the “fluorescence, % of fluorescent control” value was -0.107%.
